One assay concerns the target CDKL2. The assay can be described thus: pooled miR-30 sensor sort-seq; sequence = guide strand. Particulars: shRNA.
Sequence TTCAACTAAGGAATCATCTTTT displayed a sensor-assay potency score (higher = more potent) of 0.409. Still for that read-out and setting: the result for TTTAGTAACTTGATTTCTCGCA reads 0.263; that for TTTCTTTCTTCAACTAAGGAAT, -1.1; that for TTTGTCATCGTCACTTTCTAAG, -0.977.

For TACTTTTAACTGTAGTTCTTGG, the sensor-assay potency score (higher = more potent) is -0.4. Still for that read-out and setting: the result for TTAGATAAAGAAACATTTCTGG reads 0.295.

Another assay deals with CDKN2B. The assay is described as above. Particulars: shRNA.
The sequence AGGTACCCTGCAACGTCGCGGT registered a sensor-assay potency score (higher = more potent) of -1.5.

Sequence ATCATGCACCGGTCGGGTGAGA came in with a sensor-assay potency score (higher = more potent) of -1.72. The same measure, in the same setting: the result for TTAACTGAGAGCCACTAGTTAT reads -1.26. The same measure, in the same setting: the value for AAACGGTTGACTCCGTTGGGAT was -1.42; that for TTTTTCAGCAATCTTTTGGGAA was -0.00426. Same read-out and setting: the value for TGTCGCACCTTCTCCACTAGTC was -0.304; that for TTTACTGCATAAGTGCATCTAT was 0.135; that for TATAATGATCAAGCAACCCTGG was 0.0689. TTGACTCCGTTGGGATCCGCGC displayed a sensor-assay potency score (higher = more potent) of -1.43. TAGTCTGACCTCTGCACCCTGA showed a sensor-assay potency score (higher = more potent) of -1.07.

In turn, TCATCCTGTGTAGTCTGCCTGC gave a sensor-assay potency score (higher = more potent) of -0.705. Still for that read-out and setting: the value for TAATTTACTGCATAAGTGCATC was -0.823; that for TAGCATCTGTCGTCGCTTGCAC was -0.163. On the same count and under the same terms, the result for TATTTCTTAGTCTGACCTCTGC reads -0.197. Same read-out and setting: the value for TGCACCGGTCGGGTGAGAGTGG was -1.46. The sequence TTGGAGTGAACGCATCGACTGC displayed a sensor-assay potency score (higher = more potent) of -0.833. On the same count and under the same terms, the value for TTTTAGCATCTGTCGTCGCTTG was 0.0607; that for TTTAGCATCTGTCGTCGCTTGC was 0.0347; that for TGCGCAGGTACCCTGCAACGTC was -1.43. The sequence TAAGAAAATAAAGTCGTTGTGG came in with a sensor-assay potency score (higher = more potent) of 0.511. Still for that read-out and setting: the result for TCCCGAAACGGTTGACTCCGTT reads -1.06. Regarding TTCCAGGAGCTGTCGCACCTTC, the sensor-assay potency score (higher = more potent) is -0.732. On the same count and under the same terms, the result for TTTCTTAGTCTGACCTCTGCAC reads 0.0018.

The target of a further assay is CEACAM7. The assay is described as above. Particulars: shRNA.
Regarding AATATCTTTGTTCTCCACCGGA, the sensor-assay potency score (higher = more potent) is -0.351. On the same count and under the same terms, the result for TAGAGGTCTAACTCTAACAGGG reads -0.585; that for TATCCTATAATTCGATAGTTGG, -0.535; that for TGACTCATAGCGGACATTCAGG, -0.817. Still for that read-out and setting: the result for TATTGTCTCTCGACCGTTGTGT reads 0.904.

As for TATAATTCGATAGTTGGCATGC, the sensor-assay potency score (higher = more potent) was -0.121.

For TAAAACCACAATATCTTTGTTC, the sensor-assay potency score (higher = more potent) was 0.0103. On the same count and under the same terms, the value for AACTTGCTTGTACTGACTCATA was -1.59; that for ATATCTTTGTTCTCCACCGGAT was -0.501; that for TTGACTTATATTTTTTACATAT was -1.26. Same read-out and setting: the value for AATCATGATGCTGACAGCGGTC was -0.463.

The values are drawn from the OligoGym collection.
Further: reference of the scale not given here.
